Results filed as inconclusive are left out. Activity calls are given as the source filed them. Calls come from the whole dose curve; as a rule, active = well fitted curve in the direction sought with a large enough effect; inconclusive = small, poorly fitted or top-dose-only effect, or another doubt; inactive = no such curve, though single readings can be large; an effect the other way counts as inactive or inconclusive.

The source of these data is PubChem BioAssay (NCATS).

Assay [1] can be described thus: S16 Schwann cell viability assay (CellTiter-Glo assay) (AID 624031).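 Note: native untransfected S16 rat Schwann cells; nearly all actives have a fitted effect of over 70% in size.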 In outline:
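Cells were seeded at 500-750 per well in phenol red-free DMEM with 10% FBS and left overnight. Compounds or DMSO were pinned in, incubation ran 24 h at 37 °C/5% CO2, then CellTiter-Glo reagent was added and luminescence measured.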
Background: ATP-based viability assays read luminescence as a measure of living cells.

Assay [2] deals with 3D7. The assay can be described thus: qHTS profiling for inhibitors of Plasmodium falciparum proliferation (AID 504749). Note: nearly all actives have a fitted effect of over 60% in size. Note: potency is the fitted concentration of half-maximal effect. As to conditions: P. falciparum in erythrocytes, SYBR Green DNA, 72 h; series mostly up to 28.7 µM. In short, it runs like this: (§1)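 SYBR Green fluorescence of parasite DNA, read after lysis and overnight dark incubation, measured growth over 72 h in erythrocyte culture at 0.3% parasitemia and 2.5% hematocrit. Data normalised to DMSO and 0.29 uM artemisinin, with plate-drift correction.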
Background: qHTS replaces the single test concentration by a dilution series.

The subject of assay [3] is 7G8. The assay is described as above. The note with it: P. falciparum in erythrocytes, SYBR Green DNA, 72 h; series mostly up to 28.7 µM. In outline: as §1
Assay [4] relates to ATS95. The assay is described as above. As to conditions: P. falciparum in erythrocytes, SYBR Green DNA, 72 h; series mostly up to 28.7 µM. In short, it runs like this: as §1
In assay [5] the test system is CP191. The assay is described as above. The note with it: P. falciparum in erythrocytes, SYBR Green DNA, 72 h; series mostly up to 28.7 µM. In short, it runs like this:
as §1

For assay [6], the system named is CP215. Described as above. As to conditions: P. falciparum in erythrocytes, SYBR Green DNA, 72 h; series mostly up to 28.7 µM. In short, it runs like this:
as §1

Assay [7] has as its system CP247. The description is as above. As to conditions: P. falciparum in erythrocytes, SYBR Green DNA, 72 h; series mostly up to 28.7 µM. In outline:
as §1

Assay [8] concerns CP266. The assay is described as above. The note with it: P. falciparum in erythrocytes, SYBR Green DNA, 72 h; series mostly up to 28.7 µM. In short, it runs like this: as §1
The test system of assay [9] is CP291. The description is as above. The note with it: P. falciparum in erythrocytes, SYBR Green DNA, 72 h; series mostly up to 28.7 µM. In outline:
as §1

In assay [10] the test system is CP335. Described as above. As to conditions: P. falciparum in erythrocytes, SYBR Green DNA, 72 h; series mostly up to 28.7 µM. In short, it runs like this: as §1
Assay [11] deals with DIV17. Described as above. The note with it: P. falciparum in erythrocytes, SYBR Green DNA, 72 h; series mostly up to 28.7 µM. In outline:
as §1

Assay [12] has as its system DIV30. The description is as above. The note with it: P. falciparum in erythrocytes, SYBR Green DNA, 72 h; series mostly up to 28.7 µM. In short, it runs like this: as §1
Assay [13] concerns P93_24. Described as above. The note with it: P. falciparum in erythrocytes, SYBR Green DNA, 72 h; series mostly up to 28.7 µM. In outline: as §1
The test system of assay [14] is P94_40. The description is as above. As to conditions: P. falciparum in erythrocytes, SYBR Green DNA, 72 h; series mostly up to 28.7 µM. In short, it runs like this: as §1
Assay [15] deals with PAD. The description is as above. The note with it: P. falciparum in erythrocytes, SYBR Green DNA, 72 h; series mostly up to 28.7 µM. In outline: as §1
In assay [16] the test system is PC26. Described as above. The note with it: P. falciparum in erythrocytes, SYBR Green DNA, 72 h; series mostly up to 28.7 µM. In outline: as §1
In assay [17] the test system is SC27B. Described as above. As to conditions: P. falciparum in erythrocytes, SYBR Green DNA, 72 h; series mostly up to 28.7 µM. In short, it runs like this: as §1
Assay [18] relates to TAB113. The assay is described as above. As to conditions: P. falciparum in erythrocytes, SYBR Green DNA, 72 h; series mostly up to 28.7 µM. In outline: as §1
In assay [19] the test system is TAB165. Described as above. As to conditions: P. falciparum in erythrocytes, SYBR Green DNA, 72 h; series mostly up to 28.7 µM. In outline:
as §1

In assay [20] the test system is CP260. The description is as above. As to conditions: P. falciparum in erythrocytes, SYBR Green DNA, 72 h; series mostly up to 28.7 µM. In short, it runs like this:
as §1

With `CC1C(=O)C(=O)C=CN1C` (stereo not given), the Potency entry in [1], in [2], in assay [3], in assay [4], in assay [5] and in [6] was “inactive” in each case. Further, the Potency result in assay [7], in assay [8], in assay [9], in assay [10], in assay [11] and in assay [12] was “inactive” in each case. Also, the Potency result in [13], in [14], in [15], in assay [16], in assay [17] and in assay [18] was “inactive” each time. In addition, the Potency result in assay [19] was “inactive”.

Consider `CC(CN1CC(=O)NC(=O)C1)N1CC(=O)NC(=O)C1` (stereo not given), for which the Potency entry in assay [1], in [2], in assay [3], in [4], in assay [5] and in assay [7] was “inactive” throughout. For the same compound, the Potency result in assay [20], in assay [8], in [9], in [10], in [11] and in [12] was “inactive” each time. Also, the Potency result in assay [13], in assay [14], in assay [15], in assay [16], in [17] and in assay [18] was “inactive” in each case. Besides, in assay [19], the Potency result is “inactive”.

Consider `Nc1ncn(C2C[C@H](O)[C@@H](CO)O2)c(=O)n1` (stereo not given in full), for which the Potency entry in assay [1], in [2], in [3], in assay [4], in assay [5] and in assay [7] was “inactive” each time. For the same compound, the Potency entry in assay [20], in assay [9], in assay [10], in assay [11], in assay [12] and in assay [13] was “inactive” in each case. The Potency entry in [14], in [15], in assay [16], in assay [17], in [18] and in assay [19] was “inactive” each time.

Take `Cc1cc2nc3c(=O)[nH]c(=O)nc-3n(CC(O)C(O)C(O)COP(=O)(O)O)c2cc1C` (stereo not given): the Potency result in [1], in assay [2], in [3], in assay [4], in assay [6] and in assay [20] was “inactive” throughout. Moreover, the Potency result in assay [8], in assay [9], in assay [10], in assay [11], in [12] and in [13] was “inactive” in each case. For the same compound, the Potency entry in assay [14], in assay [15], in assay [16], in assay [17], in [18] and in assay [19] was “inactive” in each case.

On to `Nc1nc2[nH]cc(CCc3ccc(C(=O)NC(CCC(=O)O)C(=O)O)cc3)c2c(=O)[nH]1` (stereo not given), for which the Potency entry in assay [1] was “inactive”. Further, the Potency in [2] was 8.91 µM (active); in assay [3], 3.98 µM (active); in [5] it was 0.158 µM (active); in assay [6], 0.601 µM (active); in assay [7] it was 0.199 µM (active); in assay [20], 0.126 µM (active). For the same compound, the Potency was 0.135 µM (active) in assay [10], 0.224 µM (active) in assay [15] and 7.94 µM (active) in [19].

In the case of `CC(=O)OC1C([N+]2(C)CCCCC2)C[C@H]2C3CC[C@H]4C[C@H](OC(C)=O)C([N+]5(C)CCCCC5)CC4(C)C3CCC12C` (stereo not given in full), the Potency result in [1], in assay [2], in assay [3], in [4], in [5] and in [7] was “inactive” in each case. Besides, the Potency result in [20], in [13], in [14], in assay [15], in [17] and in assay [18] was “inactive” in each case. Also, the Potency entry in [19] was “inactive”. In addition, the Potency in assay [16] is 16.9 µM (active).

In the case of `CC(=O)CC(c1ccccc1)C1C(=O)Oc2ccccc2C1=O` (stereo not given), the Potency result in assay [1], in [2], in assay [3], in [5], in assay [6] and in [7] was “inactive” in each case. Further, the Potency result in [20], in assay [8], in assay [9], in assay [10], in assay [11] and in [12] was “inactive” in each case. Besides, the Potency result in assay [13], in assay [14], in [15], in [16], in assay [17] and in assay [18] was “inactive” each time. In addition, the Potency entry in [19] was “inactive”.

For the compound `CCCC(=O)Nc1c(I)cc(I)c(C[C@H](CC)C(=O)O)c1I`, the Potency result in [1], in assay [2], in assay [3], in assay [4], in assay [5] and in [6] was “inactive” throughout. Besides, the Potency entry in assay [7], in [8], in assay [9], in assay [10], in assay [11] and in [12] was “inactive” in each case. Besides, the Potency entry in [13], in [14], in assay [15], in [16], in assay [17] and in assay [18] was “inactive” in each case. In [19], the Potency result was “inactive”.

Take `COc1ccc(S(=O)(=O)N2c3ccc(Cl)cc3[C@](O)(c3ccccc3Cl)[C@@H]2C(=O)N2CCC[C@H]2C(N)=O)cc1OC`: the Potency result in assay [1], in [2], in assay [4], in assay [5], in assay [6] and in assay [7] was “inactive” each time. Also, the Potency entry in assay [8], in assay [9], in [12] and in assay [18] was “inactive” in each case. Moreover, in assay [3], the Potency is 11.2 µM (active).

For `O=C(O)C(O)c1ccccc1` (stereo not given), the Potency result in assay [1], in [2], in assay [3], in assay [4], in assay [5] and in [6] was “inactive” throughout. The Potency result in assay [7], in [20], in assay [8], in assay [9], in assay [10] and in assay [11] was “inactive” each time. For the same compound, the Potency entry in assay [12], in [13], in [14], in [15], in assay [16] and in assay [17] was “inactive” throughout. The Potency entry in assay [18] and in assay [19] was “inactive” in each case.

Turning to `CO/N=C(/C(=O)N[C@@H]1C(=O)N2C(C(=O)O)=C(CSc3nnnn3C)CS[C@H]12)c1csc(N)n1`, the Potency entry in assay [1], in assay [2], in [3], in assay [4], in [5] and in assay [6] was “inactive” in each case. Besides, the Potency entry in [7], in assay [20], in assay [9], in assay [10], in [11] and in [12] was “inactive” in each case. The Potency entry in assay [13], in [14], in assay [15], in [16], in assay [17] and in assay [18] was “inactive” in each case. In addition, the Potency result in [19] is “inactive”.

Turning to `CCCCC(=O)O[C@]1(C(=O)CO)CCC2C3CCC4=CC(=O)CCC4(C)C3C(O)CC21C` (stereo not given in full), the Potency result in assay [1], in assay [2], in [4], in assay [5], in [6] and in [7] was “inactive” each time. In addition, the Potency entry in [8], in assay [9], in [10], in assay [11], in assay [12] and in [13] was “inactive” throughout. The Potency entry in [14], in [15], in assay [16], in assay [17], in assay [18] and in assay [19] was “inactive” throughout. Further, in assay [3], the Potency was 12.6 µM (active).
